Measurements published in PubChem BioAssay AID504377 (National Center for Advancing Translational Sciences (NCATS), 2011).
Calls of active or inactive are those of the source. The rule behind the calls is not given here.

assay: Immunofluorescence assay for phosphorylation of ATM-targeted proteins for Identifying a Potential Treatment of Ataxia-Telangiectasia: SAR for Probe; details: F2111 A-T fibroblasts, KAP-1 pS824 immunofluorescence, NCS
From the text: NIH Chemical Genomics Center [NCGC] NIH Molecular Libraries Probe Centers Network [MLPCN] MLPCN Grant: MH089030-01 Assay Submitter (PI): Wei Zheng and Yosef Shiloh Ataxia-telangiectasia (A-T) is a devastating and progressive disease for which, there is no cure. Although A-T is a multisystem disease, it is stereotyped characterized by its neurological symptoms such as truncal ataxia, due to cerebellar cortical degeneration of the Purkinje and granule cells. Other symptoms of A-T are telangiectasias (dilated blood vessels), primary immunodeficiency, marked sensitivity to ionizing radiation (IR), chromosomal instability and predisposition to cancer. The underlying genetic cause of A-T is null mutations in the ATM (A-T mutated) gene. ATM is a nuclear serine/threonine kinase that functions as a master regulator of the cellular responses to double strand breaks (DSBs) in the DNA. Upon activation by DSBs, ATM phosphorylates a plethora of downstream targets, including KAP-1 on […]. KAP-1 phosphorylation occurs shortly in response to DSBs and mediates global chromatin relaxation, which facilitates DSB repair. To screen for small molecules that will compensate for the loss of ATM in cells derived from A-T patients, we monitored KAP-1 phosphorylation as a readout for ATM-like activity using an AlphaLISA assay. […]

Row | Structure (SMILES) | Potency
1 | CC(=O)c1c(O)c(C)c(O)c(Cc2c(O)c3c(c(C(=O)/C=C/c4ccccc4)c2O)OC(C)(C)C=C3)c1O | 10 µM (active)
